# Screening data deposited in PubChem BioAssay by National Center for Advancing Translational Sciences (NCATS).
# TrxR1 substrate: qHTS Assay for Substrates of Mammalian Selenoprotein Thioredoxin Reductase 1 (TrxR1): qHTS | 390,000 compounds, 0.01% hits | Thioredoxin reductase 1, cytoplasmic (Rattus norvegicus), O89049 | purified TrxR1 substrate turnover, NADPH consumption readout | Potency, µM (highest dose often 114 µM) | AID 588456, 2011; further: nearly all actives have a fitted effect of over 50% in size
#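 Rat TrxR1, dispensed at 90 nM, was prereduced with 400 uM NADPH (final) for 5 min at ~22 deg C, then incubated with compound 15 min before 400 uM selenite. A first-read NADPH fluorescence drop versus no-compound background flagged substrates.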
# mIDH1 inhibitor: qHTS for Inhibitors of mutant isocitrate dehydrogenase 1 (IDH1): qHTS | Isocitrate dehydrogenase [NADP] cytoplasmic (Homo sapiens), O75874 | IDH1-R132H enzyme, NADPH consumption, diaphorase/resazurin fluorescence | Potency, µM (doses to about 76.6 µM), hits mostly inhibitors | 390,000 compounds, 0.093% hits | AID 602179, 2012; further: nearly all actives have a fitted effect of over 65% in size
# Target sequence (O75874 whole entry R132H, stated change not applied): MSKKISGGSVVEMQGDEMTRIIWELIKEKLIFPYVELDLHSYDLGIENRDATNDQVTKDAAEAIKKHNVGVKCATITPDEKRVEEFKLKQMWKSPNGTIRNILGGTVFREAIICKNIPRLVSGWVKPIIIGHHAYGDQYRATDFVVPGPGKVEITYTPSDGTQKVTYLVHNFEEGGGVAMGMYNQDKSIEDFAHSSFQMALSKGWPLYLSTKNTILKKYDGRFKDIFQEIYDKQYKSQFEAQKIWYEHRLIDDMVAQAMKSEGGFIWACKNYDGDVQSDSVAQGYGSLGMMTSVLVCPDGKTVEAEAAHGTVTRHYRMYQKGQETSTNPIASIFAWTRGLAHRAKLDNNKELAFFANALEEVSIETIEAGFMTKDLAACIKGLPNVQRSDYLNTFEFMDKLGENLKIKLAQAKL
#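 IDH1-R132H (0.5 ug/mL) preincubated 30 min with compound, then NADPH (0.016 mM) and alpha-KG (2 mM) added; 80 min at RT, pH 7.5. Remaining NADPH coupled via diaphorase/resazurin to fluorescence (540/590 nm); concentration-response curves normalized to no-enzyme control.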
# Nrf2 inh: Nrf2 qHTS screen for inhibitors; Potency, µM (highest dose often 46 µM), actives largely listed as inhibitors; 360,000 compounds, 2.1% hits; A549 ARE-Fluc reporter, luciferase luminescence, 18-24 h; further: nearly all actives have a fitted effect of over 60% in size
#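 Nrf2 function is reported as luminescence of an ARE-controlled luciferase in A549 cells. Compounds were tested at several concentrations, and a CellTiter-Fluor read on the same wells flagged cytotoxicity.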
# Mito fusion act: qHTS Assay for Small Molecule Inhibitors of Mitochondrial Division or Activators of Mitochondrial Fusion; AID 485298, 2010; S. cerevisiae fusion-defective mutant growth rescue, CellTiterGlo 48 h; Potency, µM (titrated, usually from 46.1 µM), most hits filed as activators; 320,000 compounds, 0.23% hits; further: nearly all actives have a fitted effect of over 45% in size
#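 Temperature-sensitive fusion-defective S. cerevisiae (e.g. fzo1-1, mgm1-5) were grown with compound in YPEG medium (3% ethanol, 3% glycerol) for 48 hours at 37C. Growth rescue was measured as viability by CellTiterGlo luminescence after 10 minutes at ambient.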
# TrxR1 inh: qHTS Assay for Inhibitors of Mammalian Selenoprotein Thioredoxin Reductase 1 (TrxR1): qHTS; recombinant rTrxR1, NADPH fluorescence consumption, selenite substrate; Potency, µM (highest dose often 114 µM), hits mostly inhibitors; 390,000 compounds, 1% hits; further: nearly all actives have a fitted effect of over 65% in size
#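 Rat TrxR1 (90 nM in the dispensed reagent) was pre-reduced with 400 uM NADPH for 5 min at room temperature, then incubated with compound for 15 min. After 400 uM selenite was added, NADPH fluorescence (Ex 340/Em 450 nm) was followed for 8 min.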
# A549 tox-1: Nrf2 qHTS screen for inhibitors: counterscreen for cytotoxicity. 390,000 compounds, 0.16% hits. A549 ARE-Fluc cells, CellTiter-Fluor viability, 18-24 h. Potency, µM (titrated, usually from 46 µM), actives largely listed as inhibitors. AID 504648, 2011
#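 Cytotoxicity counterscreen: CellTiter-Fluor fluorescence was measured in A549 ARE_Fluc cells after 18-24 h of compound exposure in a concentration series. The subsequent BugLite luminescent read reports ARE-luciferase activity.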
# FLuc counter 3: Nrf2 qHTS screen for inhibitors: Purified Fluc Biochemical Counterscreen for Hit Validation | shares compounds with Nrf2 inh | purified firefly luciferase, luminescence inhibition | Potency, µM (titrated, usually from 57.5 µM), hits mostly inhibitors | 1,400 compounds, 4% hits; further: nearly all actives have a fitted effect of over 65% in size
# A549 tox-2: Nrf2 qHTS screen for inhibitors: A549 ARE-Fluc Cytotoxicity Counterscreen for Hit Validation | shares compounds with Nrf2 inh | A549 ARE-Fluc cells, cytotoxicity counterscreen | 1,400 compounds, 2% hits | Potency, µM (titrated, usually from 46.1 µM), usual class: inhibitors;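 further: cells exposed to compounds for 18 to 24 hours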
# Nrf2 ARE inh: Nrf2 qHTS screen for inhibitors: Nrf2 A549 ARE-Fluc Confirmation Assay for Hit Validation; A549 ARE-firefly luciferase reporter, luminescence; Potency, µM (series often up to 46.1 µM), hits mostly inhibitors; shares compounds with Nrf2 inh; AID 720524, 2013; 1,400 compounds, 74% hits; further: nearly all actives have a fitted effect of over 65% in size
# A number is an active result; n = inactive; u = inconclusive; x = no result given. Compounds with a hit are over-represented: about 3.1% of the library has one in this group of screens. The call rests on the fitted dose curve; in most records, active means well fitted curve in the direction sought with a large enough effect; inconclusive means small, poorly fitted or top-dose-only effect, or another doubt; inactive means no such curve, though single readings can be large; an effect the other way counts as inactive or inconclusive.
SMILES,TrxR1 substrate,mIDH1 inhibitor,Nrf2 inh,Mito fusion act,TrxR1 inh,A549 tox-1,FLuc counter 3,A549 tox-2,Nrf2 ARE inh
CC(C)Cc1ccc(CN2CCCC(NC(=O)c3ccoc3)C2)cc1 (stereo unspecified),n,n,n,n,n,n,x,x,x
Cc1ncnc2nc[nH]c12,n,x,x,x,n,x,n,n,5.8µM
O=C(CCCc1nc(-c2ccc(Cl)cc2)no1)NC1CCCC1,n,n,4.1µM,n,n,n,n,n,5.2µM
Cc1cc(S(=O)(=O)Nc2ccc3[nH]c(=O)sc3c2)ccc1F,n,n,x,x,n,n,x,x,x
COc1ccc(NS(=O)(=O)c2ccc(OC)c(N(C)S(=O)(=O)c3ccc(Cl)cc3)c2)cc1,n,n,7.3µM,n,n,u,n,u,8.2µM
CC1=C(C(=O)OCC2CCCCC2)C(c2cccc(O)c2)NC(=O)N1 (stereo unspecified),x,x,x,n,x,x,x,x,x
Cc1cc(C)cc(N2CCn3c2nc2c3c(=O)n(Cc3ccc(Cl)cc3)c(=O)n2C)c1,n,n,n,x,n,n,x,x,x
Cc1cccc(OCC(=O)Nc2ccc(C(=O)OCc3cc(=O)n4nc(C5CC5)sc4n3)cc2)c1,n,n,x,x,n,n,x,x,x
COc1ccc(NC(=O)Cn2nnc(-c3nc(-c4ccncc4)no3)c2N)cc1OC,n,x,n,x,n,n,x,x,x
CCn1cc(C(=O)NCCc2ccc(Cl)cc2)c(=O)c2cc(S(=O)(=O)N3CCc4ccccc4C3)ccc21,n,n,n,x,n,n,x,x,x
CC1CCc2c(sc(NC(=O)/C=C/c3cccs3)c2C(=O)O)C1 (stereo unspecified),n,n,6.51µM,n,n,n,u,u,7.31µM
CC1CCN(S(=O)(=O)c2ccc3c(ccc(=O)n3CC(=O)NCc3ccccc3Cl)c2)CC1,n,n,x,x,n,n,x,x,x
C[n+]1ccccc1N1CCN(c2ccccc2Cl)CC1,n,n,3.3µM,n,n,n,n,n,6.5µM
Cc1ccc2oc(-c3cc(NC(=O)CC(C)C)ccc3Cl)nc2c1,n,n,u,x,n,n,x,x,x
Cc1ccc2nc(C(F)(F)F)c(C#N)c(N)c2c1,n,n,3.66µM,n,n,u,n,n,7.31µM
Cc1ccc(CNC(=O)C2CCCN(c3nn4cc(-c5ccc(C)cc5)nc4s3)C2)cc1 (stereo unspecified),n,n,u,x,n,n,x,x,x
Cc1ccc(C(=O)NCc2ccc3c(c2)CCN3C(=O)c2ccc(C)cc2)cc1,n,n,x,x,n,n,x,x,x
COc1ccccc1N1CCN(S(=O)(=O)c2ccc(-c3ccc(=O)[nH]n3)o2)CC1,n,n,n,n,n,n,x,x,x
O=C(Nc1nc(-c2ccccn2)cs1)c1cc(Cl)ccc1[N+](=O)[O-],n,n,4.1µM,n,n,u,15µM,n,1.8µM
CCc1ccc(S(=O)(=O)N(C(=O)Oc2ccccc2)c2ccc3oc(C)c(C(=O)OC)c3c2)cc1,n,n,3.66µM,x,n,n,n,n,6.51µM
O/N=C\c1ccc(-c2ccccc2)o1,n,n,u,n,n,n,x,x,x
CCc1ccc(NC(=O)c2ccc(Cn3nc(N4CCN(c5ccccc5)CC4)ccc3=O)o2)cc1,n,n,5.2µM,x,n,u,u,n,6.5µM
CCN1/C(=C/c2cccc[n+]2C)Sc2ccc(OC)cc21,n,n,5.8µM,n,n,n,n,n,6.51µM
CCOc1ccccc1NC(=O)C1CCCN(S(=O)(=O)c2cccs2)C1 (stereo unspecified),n,n,n,x,n,n,x,x,x
Cc1ccnc2ccc3ccccc3c12,n,x,x,x,89µM,x,n,n,6.5µM
CCOc1ccc(-n2cc(-c3ccccc3)c3c(NC4CCCCC4)ncnc32)cc1,n,n,x,x,n,n,x,x,x
